The panel holds about 83,000 compounds, 20% with a hit somewhere; the sample as a whole holds those more often.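 Growth was measured after 48 h exposure to one concentration of compound in 96-well plates. Values under 10 count as active.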 A number with no mark means an inactive call. Active and inactive are the calls of the source.

Among the test systems are NCI-H23 lung; NCI-H226 lung; NCI-H322M lung; HOP-62 NSCLC; NCI-H460 lung; HOP-92 NSCLC; NCI-H522 lung; A549/ATCC NSCLC; 786-0 renal; COLO 205 colon; DU-145 prostate; K-562 leukemia; MALME-3M melanoma; MDA-MB-231 breast; RXF 393 renal; SF-268 CNS; SF-295 CNS; UACC-257 melanoma; M14 melanoma.
What all share (experiment): NCI-60 one-dose screen, 48 h (100 = growth as untreated, 0 = no growth, -100 = all killed)
Holding throughout (conditions): 10 µM unless noted

Turning to `Cn1c(=O)c2c(ncn2CC[N+](C)(C)C)n(C)c1=O`, the growth was 99.9% in the experiment on NCI-H23 lung; 93.2% in the experiment with NCI-H226 lung; 101% with NCI-H322M lung; 92% in the experiment on HOP-62 NSCLC; 109% with NCI-H460 lung; 110% in the experiment with HOP-92 NSCLC. Also, the growth is 80.7% with NCI-H522 lung; 91.7% with A549/ATCC NSCLC; 108% in the experiment with 786-0 renal; 103% in the experiment on COLO 205 colon; 104% in the experiment on DU-145 prostate; 92.1% with K-562 leukemia. For the same compound, the growth in the experiment on MALME-3M melanoma is 105%; in the experiment with MDA-MB-231 breast, 104%; with RXF 393 renal, 111%; in the experiment with SF-268 CNS, 98.6%; in the experiment with SF-295 CNS, 103%; with UACC-257 melanoma it was 94.4%. Further, the growth in the experiment on M14 melanoma is 103%.
As to `O=C(CN1CCN(c2cc3c(cc2F)c(=O)c(C(=O)O)cn3C2CC2)CC1)Nc1nc(-c2ccccc2)cs1`, the growth with NCI-H23 lung was 86.4%; with NCI-H226 lung, 77.3%; with NCI-H322M lung, 102%; in the experiment with HOP-62 NSCLC it was 81.1%; in the experiment on NCI-H460 lung, 73.3%; with HOP-92 NSCLC, 70.8%. The growth with NCI-H522 lung is 75.5%; in the experiment on A549/ATCC NSCLC, 65.2%; in the experiment on 786-0 renal, 75.5%; in the experiment on COLO 205 colon it was 93.3%; in the experiment on DU-145 prostate, 79.7%; in the experiment on K-562 leukemia it was 64.5%. Further, the growth with MALME-3M melanoma is 89.8%; in the experiment with MDA-MB-231 breast it was 95.5%; in the experiment with RXF 393 renal, 78.2%; in the experiment on SF-268 CNS it was 83.9%; with SF-295 CNS it was 69.9%; in the experiment with UACC-257 melanoma, 65.2%. The growth with M14 melanoma was 76%.
Consider `COc1ccc(C(=O)/C=C/c2cc3ccccc3[nH]c2=O)cc1`, for which the growth in the experiment with NCI-H23 lung is 11.9%; in the experiment with NCI-H226 lung it was 64.5%; in the experiment with NCI-H322M lung, 61.5%; in the experiment on HOP-62 NSCLC, 29.7%; in the experiment on NCI-H460 lung, 3.4% (active); in the experiment with HOP-92 NSCLC, 34.6%. Besides, the growth with NCI-H522 lung was -31% (active); with A549/ATCC NSCLC, 42.3%; in the experiment with 786-0 renal, 33.5%; in the experiment with COLO 205 colon it was 66.9%; with DU-145 prostate it was -26.7% (active); in the experiment with K-562 leukemia it was 16.7%. Moreover, the growth in the experiment on MALME-3M melanoma is 74.2%; in the experiment with MDA-MB-231 breast, 56.3%; in the experiment on RXF 393 renal, 16.6%; in the experiment with SF-268 CNS, 28.9%; in the experiment with SF-295 CNS it was 48.9%; with UACC-257 melanoma it was 59.1%. In the experiment with M14 melanoma, the growth is 59.6%.
Turning to `COc1ccc(C2CC(=O)Nc3c2c(C)nn3-c2nc3ccccc3[nH]2)cc1` (configuration not stated), the growth in the experiment with NCI-H23 lung was 99.1%; in the experiment with NCI-H226 lung it was 101%; with NCI-H322M lung, 53.9%; in the experiment on HOP-62 NSCLC it was 116%; in the experiment on NCI-H460 lung, 20.8%; in the experiment with HOP-92 NSCLC, 89.1%. Moreover, the growth is 98.2% in the experiment with NCI-H522 lung; 97.4% in the experiment on A549/ATCC NSCLC; 106% in the experiment on 786-0 renal; 129% in the experiment on COLO 205 colon; 89.1% in the experiment with DU-145 prostate; -33.9% (active) in the experiment with K-562 leukemia. Also, the growth is 28.8% with MALME-3M melanoma; 109% in the experiment on MDA-MB-231 breast; 101% with RXF 393 renal; 47.9% with SF-268 CNS; 85.9% with SF-295 CNS; 111% with UACC-257 melanoma. Further, in the experiment on M14 melanoma, the growth was 84.5%.
As for `C=C1CC[C@@H]2[C@](C)(COC(C)=O)[C@H](OC(C)=O)CC[C@@]2(C)[C@@H]1CC(Nc1ccc(S(=O)(=O)Nc2ccc(Cl)nn2)cc1)C1=CCOC1=O` (some centres not stated), the growth with NCI-H23 lung is 58.2%; in the experiment on NCI-H226 lung, -10% (active); in the experiment on NCI-H322M lung it was 57%; in the experiment with HOP-62 NSCLC, 47.9%; with NCI-H460 lung, 14.5%; in the experiment with HOP-92 NSCLC, 69.8%. The growth with NCI-H522 lung is -34.5% (active); with A549/ATCC NSCLC, 61.6%; with 786-0 renal, 58.8%; in the experiment with COLO 205 colon, 18%; with DU-145 prostate, 40.2%; with K-562 leukemia, 6.81% (active). In addition, the growth in the experiment on MALME-3M melanoma was 55.3%; with MDA-MB-231 breast it was 23.8%; with RXF 393 renal it was -13.4% (active); with SF-268 CNS, 43.3%; in the experiment on SF-295 CNS, 92.8%; in the experiment on UACC-257 melanoma, 44%. Moreover, in the experiment with M14 melanoma, the growth was 10.7%.
For `CCC(c1ccccc1)C(CC)c1ccc(O)c(O)c1` (configuration not stated), the growth is 89.5% in the experiment with NCI-H23 lung; 97.4% in the experiment with NCI-H226 lung; 96.1% in the experiment on NCI-H322M lung; 124% in the experiment with HOP-62 NSCLC; 107% in the experiment on NCI-H460 lung; 83.6% with HOP-92 NSCLC. Besides, the growth in the experiment with NCI-H522 lung was 85.2%; in the experiment on A549/ATCC NSCLC it was 98.6%; with 786-0 renal, 98.9%; with COLO 205 colon, 125%; in the experiment on DU-145 prostate it was 100%; with K-562 leukemia, 87%. The growth with MALME-3M melanoma is 114%; in the experiment on MDA-MB-231 breast, 109%; in the experiment with RXF 393 renal it was 106%; in the experiment with SF-268 CNS it was 92.1%; in the experiment on SF-295 CNS, 106%; in the experiment with UACC-257 melanoma it was 97.3%. Moreover, the growth with M14 melanoma was 96.9%.
`Oc1ccc2c(=S)cc(-c3ccc(Br)cc3)oc2c1O`: the growth with NCI-H23 lung is -13.7% (active); with NCI-H226 lung it was 90.5%; in the experiment on NCI-H322M lung, 10.5%; in the experiment with HOP-62 NSCLC, 28.7%; in the experiment on NCI-H460 lung, 3.24% (active); in the experiment with HOP-92 NSCLC, -18.9% (active). For the same compound, the growth with NCI-H522 lung is -27% (active); in the experiment on A549/ATCC NSCLC it was 3.47% (active); with 786-0 renal, 28.1%; in the experiment on COLO 205 colon it was 103%; with DU-145 prostate, 25.5%; in the experiment on K-562 leukemia, 20.7%. Moreover, the growth is 38.3% in the experiment with MALME-3M melanoma; 3.73% (active) in the experiment on MDA-MB-231 breast; 33.4% with RXF 393 renal; 9.4% (active) with SF-268 CNS; 100% in the experiment with SF-295 CNS; 67.5% in the experiment with UACC-257 melanoma. Besides, in the experiment on M14 melanoma, the growth was 12.3%.
For the compound `COc1cc(OC)c(/C=C/S(=O)(=O)Cc2ccc(OC)c(N)n2)c(OC)c1`, the growth in the experiment with NCI-H23 lung was 26.6%; with NCI-H226 lung, 59.6%; with NCI-H322M lung, 36.3%; in the experiment on HOP-62 NSCLC it was 11.6%; with NCI-H460 lung it was 8.27% (active); with HOP-92 NSCLC it was 79.9%. Also, the growth is -36.1% (active) with NCI-H522 lung; 6.41% (active) in the experiment with A549/ATCC NSCLC; 15.9% in the experiment on 786-0 renal; -70.7% (active) in the experiment on COLO 205 colon; 2.86% (active) in the experiment with DU-145 prostate; 8.04% (active) in the experiment on K-562 leukemia. Moreover, the growth with MALME-3M melanoma is 59.2%; with MDA-MB-231 breast, 15.3%; with RXF 393 renal, 43.8%; in the experiment with SF-268 CNS it was 39%; in the experiment with SF-295 CNS it was 6.52% (active); in the experiment on UACC-257 melanoma it was 47.8%. The growth in the experiment with M14 melanoma is 11.2%.

The values are drawn from PubChem BioAssay (NCI).
